# Results reported in PubChem BioAssay AID795 (NMMLSC, 2007).
# Out of some 24,000 compounds screened, about 130 (0.54%) were called active. The sample holds actives, similar compounds and a random draw of the others, so the mix is not that of the screen. Values without a mark were called inactive.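 The calls were made as follows: active = side scatter shift above 30%; inactive = the rest.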
# Test: inducers of granularity increase in LNCaP cells – cell-based, flow cytometry side scatter, primary screen (AID 795);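 also: androgen-responsive LNCaP prostate cancer cells in charcoal-stripped serum medium; percent of cells past a gate set so DMSO wells show 10% shift; higher shift means more granular cells and more differentiation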
# Conditions: LNCaP differentiation, 4 d, at 10 µM, active compounds read high
row,SMILES,side scatter shift
1,COc1ccc(CCNC(=O)CSc2nnc(CNC(=O)c3cccs3)o2)cc1OC,10%
2,CCCCOC(=O)NCN1C(=O)C2C3C=CC(C3)C2C1=O (stereo unspecified),11%
3,CC1Cc2nc(SCC(=O)Nc3ccccc3F)n(C)c(=O)c2S1 (stereo unspecified),7%
4,CCOC(=O)N1CCC(NC(=O)c2cnn3ccccc23)CC1,2%
5,O=C(CCCn1c(SCC(=O)c2ccc(F)cc2)nc2ccccc2c1=O)NCc1ccco1,8%
6,CC12CN3CC(C)(CN(C1)C3c1ccc(Cl)cc1Cl)C2=O (stereo unspecified),7%
7,O=C(CC(Cc1ccccc1)C(=O)O)NCCc1ccc2c(c1)OCO2 (stereo unspecified),6%
8,CCCN1CCN(C(=O)Cn2ncc3ccccc32)CC1,6%
9,CC(=O)NC(C)c1nc2ccccc2n1Cc1ccccc1F (stereo unspecified),7%
10,COc1cc2[nH]c(=O)n(CCC(=O)NC3CCN(Cc4ccccc4)CC3)c(=O)c2cc1OC,2%
11,CCOC(=O)N1CCC(NC(=O)Cc2cn(C)c3ccccc23)CC1,8%
12,COCCN(CC(=O)Nc1ccccc1C)S(=O)(=O)c1ccc(S(=O)(=O)N2CCCC2)cc1,3%
13,O=C(c1ccco1)N1CCN(CC(=O)N(C2CCCCC2)C2CCS(=O)(=O)C2)CC1 (stereo unspecified),9%
14,COc1ccc(NC(=O)C2CCCN(S(=O)(=O)c3cccc4cccnc34)C2)cc1 (stereo unspecified),6%
15,COc1ccc(OC)c(CNC(=O)CCc2nc(-c3cccs3)no2)c1,12%
16,O=C(CSc1nc2[nH]ncc2c(=O)n1-c1ccccc1)N1CCCc2ccccc21,5%
17,CN(Cc1ccccc1)C(=O)CCNC(=O)Cn1cnc2ccccc2c1=O,6%
18,COc1ccc(OC)c(NC(=O)CC(Cc2ccccc2OC)C(=O)O)c1 (stereo unspecified),15%
19,Cc1c(NC(=O)C(C)OC(=O)c2cc3c4ccccc4n(C)c3s2)c(=O)n(-c2ccccc2)n1C (stereo unspecified),7%
20,CCn1cc(C(=O)N2CCN(C3CCCCC3)CC2)c2cc(OC)c(OC)cc2c1=O,7%
21,CCCOC(=O)c1[nH]c2c(c1C)C(=O)CC(c1cc(OC)c(OC)c(OC)c1)C2 (stereo unspecified),11%
22,N#CC1=C(N)C(C#N)(C#N)[C@H](c2ccsc2)[C@H]2COCC=C12,9%
23,COc1cccc(NS(=O)(=O)c2ccc3[nH]cc(C(=O)NCCCOC(C)C)c(=O)c3c2)c1,11%
24,Cn1c(=O)c2c(nc(N3CCCCCC3)n2CC(=O)c2ccc(Br)cc2)n(C)c1=O,21%

row,SMILES,side scatter shift
1,COc1ccccc1-n1cnc2cc(NS(=O)(=O)c3ccccc3)ccc21,11%
2,O=C(NCCCN1CCOCC1)c1cc(-c2ccc(Cl)cc2)on1,8%
3,CCOC(=O)Nc1ccccc1N1C(=O)c2ccccc2C1=O,8%
4,CCCC(=O)Nc1cccc(-c2cn3ccsc3n2)c1,3%
5,COc1ccc(CCNC(=O)c2ccc3c(c2)NC(=O)C(N2CCOCC2)S3)cc1OC (stereo unspecified),18%
6,Cc1cccn2c(=O)c3cc(C#N)c(=O)n(CCCN4CCOCC4)c3nc12,4%
7,COc1ccc(CC(=O)Nc2ccc(-c3nnc(-c4ccc(C)cc4)o3)cc2)cc1,37% (active)
8,Cn1c(C(=O)NCCCN2CCN(c3cccc(Cl)c3)CC2)cc2c(=O)n(C)c3ccccc3c21,92% (active)
9,CCOC(=O)C1CCCN(C(=O)Cn2ncc3c(=O)oc4ccc(C)cc4c32)C1 (stereo unspecified),5%
10,CCCCN(CC)CCCNC(=O)CS(=O)(=O)Cc1nc(-c2cccc(OC)c2)oc1C,7%
11,COc1ccccc1C(=O)N1CCNC(=O)C1CC(=O)Nc1ccc(Cl)cc1 (stereo unspecified),7%
12,CC(=O)Nc1cc2ccc(OC(C)=O)cc2oc1=O,10%
13,CCOC(=O)c1ccc(NC(=O)Cn2nnc(-c3ccc(C)cc3)n2)cc1,12%
14,COc1ccccc1NC(=O)CSc1nnc(Cc2cccn2C)n1-c1ccc(F)cc1,14%
15,Cc1ccc(N2C(=O)c3oc4ccccc4c(=O)c3C2c2cccnc2)nc1 (stereo unspecified),3%
16,O=C(Nc1cccnc1)c1noc2c1CCCCC2,12%
17,Cc1nc2nc(SCC(=O)NCc3ccco3)nn2c(C)c1Cc1ccccc1,4%
18,CCOC(=O)C1CCN(C(=O)CSc2cc(=O)n(C)c3ccccc23)CC1,8%
19,CCN(c1ccc2c(c1)OCO2)S(=O)(=O)c1cc(Br)cc2c1N(C(=O)C1CC1)CC2,6%
20,CC(NC(=O)COc1ccccc1)C(=O)NC1=NCCS1 (stereo unspecified),13%
21,Cc1ncn(C23CC4CC(CC(O)(C4)C2)C3)n1,9%
22,Cc1ccc(N(C(=O)CC2NC(=O)NC2=O)C2(C(=O)NC3CCCC3)CCCCC2)cc1 (stereo unspecified),0%
23,CCOC(=O)N1CCN(C(=O)c2ccc(S(=O)(=O)c3ccc(C)cc3)c(NC(C)=O)c2)CC1,8%
24,CC(=O)c1c(N)n(C)c(=O)n(C)c1=O,0%

row,SMILES,side scatter shift
1,O=c1cc(O)nc(SCc2ccccc2Cl)[nH]1,7%
2,O=C1Nc2c(Br)cc(Br)cc2C1(O)N1CCOCC1 (stereo unspecified),13%
3,CCOc1ccc(NC(=O)N(CCC(C)C)C(C)c2ccco2)cc1 (stereo unspecified),7%
4,CCCCc1nccn1CCn1ccnc1CCCC,7%
5,Cc1nn(Cc2ccc(Cl)c(Cl)c2)c(C)c1NC(=O)c1cc(C2CC2)on1,13%
6,CCN(Cc1ccccc1)C(=O)CSc1nc(C)cc2c1C(=O)OC2,4%
7,Clc1ccc(Cn2ncc3c(NCc4cccnc4)ncnc32)cc1,11%
8,COc1ccccc1NC(=O)C1=C(C)Nc2ncnn2C1c1ccc(C)o1 (stereo unspecified),16%
9,OCCNCCCCOc1ccccc1F,7%
10,C/C(N)=C(\C#N)C(=O)NCCc1ccccn1,16%
11,CC1(C)CN=C(N2CCN(c3ncnc4sc5c(c34)CCCC5)CC2)S1,4%
12,CC1=C(C(=O)OC2CCCCC2)C(c2cccnc2)n2ncnc2N1 (stereo unspecified),1%
13,COc1ccc(N2C(=O)C3CCCN3C2c2cccs2)cc1 (stereo unspecified),9%
14,O=C(O)CCC(=O)Nc1ccc(N2CCOCC2)cc1,6%
15,Cc1c2cn[nH]c(=O)c2c(C)n1Cc1ccc(F)cc1,2%
16,CC1C=CCC2C(=O)N(c3cccc(C(=O)N4CCCCCC4)c3)C(=O)C12 (stereo unspecified),3%
17,COc1ccc(OCc2ccc(-c3nc4ccccc4c(=O)n3N)o2)cc1,6%
18,CCC(C)(C)n1nnnc1C(c1ccccc1OC)N1CCSCC1 (stereo unspecified),10%
19,O=C(CNS(=O)(=O)c1ccc(Br)s1)NCc1ccc2c(c1)OCO2,9%
20,Cc1cccc(CSc2nnc(Cn3c(=O)sc4ccccc43)n2C)c1,9%
21,O=c1c(-c2ccccc2)coc2c(CN3CCOCC3)c(O)ccc12,9%
22,CCOC(=O)CNC(=O)CN1C(=O)CCSc2ccccc21,7%
23,CC(C)Nc1nc(N(c2ccccc2)c2ccccc2)nc(-n2ccnc2)n1,10%
24,COc1ccc(C2C3=C(OC(C)=O)c4ccccc4C3=Nc3c2c(=O)n(C)c(=O)n3C)cc1 (stereo unspecified),13%

row,SMILES,side scatter shift
1,NC(=O)CSC1=Nc2ccccc2C2=NC(CCC(=O)NCc3ccc(F)cc3)C(=O)N12 (stereo unspecified),0%
2,CCOC(=O)N1CCC(NC(=O)C(C)n2c3ccccc3c3cnn(C)c(=O)c32)CC1 (stereo unspecified),6%
3,COc1cccc(OCC(=O)Nc2ccccc2C(N)=O)c1,9%
4,Cc1nc2ccccc2c2oc(C(=O)NCC3CCCO3)cc12 (stereo unspecified),11%
5,O=C(Cn1c(=O)n(Cc2ccco2)c(=O)c2ccccc21)NCC1CCCO1 (stereo unspecified),3%
6,Cc1ccc(-c2noc(-c3ccccc3C(=O)NCC3CCCO3)n2)cc1 (stereo unspecified),5%
7,CC(CCc1ccccc1)NC(=O)c1ccc(Br)o1 (stereo unspecified),5%
8,O=C(Nn1cnc2ccccc2c1=O)c1ccc(F)cc1Cl,9%
9,CCc1nnc(NC(=O)CSc2nnc(Cc3ccccc3)n2-c2ccc(OC)cc2)s1,6%
10,O=C1NC(c2ccncc2)Nc2sc3c(c21)CCCC3 (stereo unspecified),3%
11,CC1CCCC(C)N1CCCNC(=O)c1cc2c(=O)n(C)c3ccccc3c2n1C (stereo unspecified),9%
12,CCOC(=O)N1CCC(Nc2c(NCCN3CCN(c4cccc(Cl)c4)CC3)c(=O)c2=O)CC1,16%
13,Cn1c2ccccc2c2c(C(=O)N3CCN(c4ccc(F)cc4)CC3)cn(C3CCCC3)c(=O)c21,1%
14,O=C1CSC(c2cccc(F)c2)N1c1ccccc1F (stereo unspecified),8%
15,Cc1ccc(-n2nc3cc(Cl)c(NC(=O)c4ccco4)cc3n2)cc1,36% (active)
16,COCCCNC(=O)c1ccc(CNS(=O)(=O)c2ccc(NC(C)=O)cc2)cc1,15%
17,O=C(c1ccc(=O)[nH]c1)N(Cc1ccco1)C1(C(=O)NC2CCCCC2)CCCCC1,1%
18,CC1(C)CC(O)C(CCC(O)c2ccccc2)C(C)(C)N1 (stereo unspecified),5%
19,O=C(NCCc1ccc(Cl)cc1)C1CC(=O)N(C2CCCCC2)C1 (stereo unspecified),24%
20,OCc1nc(CO)n(Cc2ccccc2)n1,7%
21,CC(C)C[C@H](NC(=O)Nc1cccc(C(F)(F)F)c1)C(=O)O,12%
22,CCCN1CCN(CCCNC(=O)CN2C(=O)COc3ccccc32)CC1,7%
23,CCCSc1nc2c(c(=O)[nH]c(=O)n2C)n1CCc1ccccc1,9%
24,Cc1ccc(S(=O)(=O)n2nc(OC(=O)C(C)(C)C)cc2N)cc1,6%
